# Laboratory results from PubChem BioAssay AID800 (PCMD, 2007).
# About 650 (0.3%) of roughly 220,000 compounds were called active. What follows is part of a selection rich in actives, with near analogues and random picks from the rest. A number with no mark means an inactive call. Rule as the data show it: active = inhibition above about 40%; inactive = the rest.
# Target: Coagulation factor XII (Homo sapiens) (UniProt P00748)
# Assay: human FXIIa protease inhibitors, primary screen, biochemical, 1536-well (AID 800);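 also: 0% = enzyme with no compound and 100% = blank without enzyme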
# Settings: purified FXIIa, Boc-QGR-AMC fluorogenic substrate, 2 h; at 5 µM; stronger effect = higher value
# Coagulation factor XII (Homo sapiens), sequence (P00748 20-372 limits assumed): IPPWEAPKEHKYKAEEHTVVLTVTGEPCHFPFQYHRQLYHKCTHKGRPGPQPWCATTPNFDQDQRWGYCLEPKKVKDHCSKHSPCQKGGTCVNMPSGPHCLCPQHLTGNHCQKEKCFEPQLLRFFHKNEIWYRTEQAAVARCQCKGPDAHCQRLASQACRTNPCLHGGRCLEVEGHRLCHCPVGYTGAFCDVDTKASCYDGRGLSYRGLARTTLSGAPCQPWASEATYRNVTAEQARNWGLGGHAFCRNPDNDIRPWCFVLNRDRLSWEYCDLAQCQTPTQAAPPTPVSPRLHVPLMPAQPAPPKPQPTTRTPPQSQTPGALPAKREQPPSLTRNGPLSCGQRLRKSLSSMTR
# Coagulation factor XII (Homo sapiens), sequence (P00748 373-615 limits assumed): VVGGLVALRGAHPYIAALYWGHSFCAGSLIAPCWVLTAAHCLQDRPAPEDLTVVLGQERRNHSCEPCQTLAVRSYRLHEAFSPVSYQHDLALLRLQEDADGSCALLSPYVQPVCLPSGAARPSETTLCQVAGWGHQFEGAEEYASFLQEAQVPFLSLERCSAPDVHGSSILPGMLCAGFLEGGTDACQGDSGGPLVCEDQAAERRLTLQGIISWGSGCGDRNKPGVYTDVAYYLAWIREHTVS
row,Compound,inhibition
1,O=C(CSC(=S)N1CCCCC1)c1c(F)cccc1F,6.72%
2,O=C(c1ccc(F)cc1)n1c(=S)nc2ccccn21,0.92%
3,CC(C)(C)C(=O)NNC(=O)c1ccc(Oc2cc(Cl)cc(Cl)c2)o1,8.39%
4,N#Cc1c(NCCO)ccc([N+](=O)[O-])c1NCCO,12.3%
5,Cc1cc(C)c(NC(=O)CN2C(=O)NC(Cc3ccccc3)C2=O)c(C)c1 (configuration not stated),0.73%
6,CCOC(=O)c1cnc(COc2ccccc2Cl)[nH]c1=O,3.67%
7,Oc1[nH]c2ccc(Br)cc2c1N=Nc1nn[nH]n1,12.3%
8,FC(F)(F)c1ccnc(Oc2ccc(C3=NCCS3)cc2)c1,9.29%
9,CCc1ccc2nc(Nc3ncc(C(C)=O)c(C)n3)nc(C)c2c1,6.31%
10,Cc1[nH]n(C)c(=O)c1C(=O)c1c(-c2c(Cl)cccc2Cl)noc1C,2.28%
11,CCc1nnc(NC(=O)CCN(c2ccc(C)cc2)S(=O)(=O)c2ccccc2)s1,49.2% (active)
12,O=C(Cn1cnc2cc([N+](=O)[O-])ccc2c1=O)NC(=O)NCc1ccccc1,1.31%
13,COc1c(O)cc2oc(-c3ccc(O)c(O)c3)cc(=O)c2c1O,2.88%
14,Cc1cccc(NC(=O)c2ccc3ccccc3n2)n1,16%
15,C/C(=N/Nc1nc(-c2ccccc2)c(CC(=O)O)s1)c1ccccc1,10.1%
16,CC(C)(C)c1cc(C(=O)N/N=C/c2ccc([N+](=O)[O-])s2)n[nH]1,7.22%

row,Compound,inhibition
1,C=CCCN(Cc1ccccc1)S(=O)(=O)c1ccccc1Br,5.98%
2,Cc1cccc(NC(=O)c2nc[nH]c2C(=O)NCC(=O)OCc2ccccc2)c1,7.76%
3,CN(C)/C=C/c1c(C#N)c(=O)ncn1Cc1ccccc1,53% (active)
4,Cc1ccc(SCc2c(C(=O)N/N=C/C3CC=CCC3)nnn2-c2nonc2N)cc1 (configuration not stated),9.39%
5,Cc1cc(Cl)ccc1NNC(=O)c1snnc1C,7.13%
6,O=C(NNC(=S)NCc1ccccc1)c1ccc(OC(F)F)cc1,-6.41%
7,CCC/C(C)=N\Nc1nc2c(c(=O)n(C)c(=O)n2C)n1C,5.02%
8,CC1Cc2ccccc2N1S(=O)(=O)c1ccc(Cl)nc1 (configuration not stated),1.69%
9,C/C(=N/NC(=O)CC(=O)N/N=C(\C)c1ccc([N+](=O)[O-])cc1)c1ccc([N+](=O)[O-])cc1,6.83%
10,Cc1ccc(Nc2nc(N)nc(CSc3nnc(C)s3)n2)cc1,4.96%
11,COC(=O)c1ccc(-c2noc(CN(Cc3ccccn3)CC3CCCO3)n2)cc1 (configuration not stated),14.6%
12,S=c1[nH]nc(-c2cc(-c3ccccc3)n[nH]2)n1/N=C/c1c2ccccc2cc2ccccc12,8.1%
13,CCOC(=O)CC1C(=O)NCCN1c1nc2c(C)cccn2c(=O)c1/C=C1\SC(=S)N(C(C)CC)C1=O (configuration not stated),14%
14,Cc1ccc(NC(=O)Nc2cc(-c3ccccc3)nn2C)cc1Cl,-1.26%
15,CC(C)(C)NC(=O)/C(=C/c1cccnc1)NC(=O)c1ccco1,15.3%
16,COc1cccc(Nc2nnc(SCC(=O)N3CC(=O)Nc4ccccc43)s2)c1,5.5%
